Records with an inconclusive call do not appear. Activity calls are given as the source filed them. Unless noted, calls come from the whole dose curve.
Key:
[1] = target: Peroxisome proliferator-activated receptor delta (Homo sapiens) (UniProt Q03181); assay: qHTS assay for small molecule agonists of peroxisome proliferator-activated receptor delta signaling (AID 588534);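 note: 0% = DMSO basal wells and 100% = positive control agonist at 10 µM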
Summary of the method: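 Agonist-mode qHTS; reporter cells, 5 hrs 37 C pre-incubation; compound titration, 18 hrs 37 C; CCF4 dye, 2 hrs RT; fluorescence read. EC50/efficacy via Hill fit.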

[2] = target: Estrogen receptor (Homo sapiens) (UniProt P03372); assay: qHTS assay for small molecule antagonists of estrogen receptor alpha signaling (AID 588513; active = well fitted curve in the direction sought with a large enough effect in the signal ratio, with a control signal flat, not every such curve was filed as active; the % refers to the signal ratio; note: % is set by controls: 0 for no effect and ±100 for the full control effect)
Estrogen receptor (Homo sapiens), sequence (P03372 whole entry, looked up): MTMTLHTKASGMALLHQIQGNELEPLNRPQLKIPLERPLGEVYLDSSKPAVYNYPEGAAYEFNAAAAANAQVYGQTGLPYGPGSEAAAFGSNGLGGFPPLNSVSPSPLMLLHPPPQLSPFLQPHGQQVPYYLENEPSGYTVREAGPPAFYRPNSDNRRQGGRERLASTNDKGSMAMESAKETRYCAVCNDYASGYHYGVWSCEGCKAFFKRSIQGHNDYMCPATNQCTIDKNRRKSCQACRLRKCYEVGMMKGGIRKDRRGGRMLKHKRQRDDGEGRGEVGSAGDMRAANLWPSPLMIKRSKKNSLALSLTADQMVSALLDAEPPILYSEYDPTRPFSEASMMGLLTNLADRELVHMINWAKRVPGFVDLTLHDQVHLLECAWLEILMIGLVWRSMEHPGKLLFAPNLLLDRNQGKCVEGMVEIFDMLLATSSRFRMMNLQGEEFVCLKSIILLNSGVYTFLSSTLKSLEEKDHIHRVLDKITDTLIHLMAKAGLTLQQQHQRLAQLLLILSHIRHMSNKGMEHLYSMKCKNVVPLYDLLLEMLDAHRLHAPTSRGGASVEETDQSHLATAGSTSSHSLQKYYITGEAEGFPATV
Summary of the method: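 Beta-lactamase reporter, antagonist mode, HEK 293 GripTite cells; 0.5nM E2 stimulus, 18 h, 37 C; CCF4 dye 2 h RT; fluorescence. IC50 and efficacy from Hill fits, normalized to E2 and DMSO.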

[3] = target: Estrogen receptor (Homo sapiens) (UniProt P03372); assay: qHTS assay for small molecule agonists of estrogen receptor alpha signaling (AID 588514);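 note: 0% = vehicle only and 100% = reference agonist; nearly all actives have a fitted effect of over 70% in size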
Summary of the method: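 Efficacy is expressed against 20 nM 17-beta-estradiol (100%) and DMSO basal (0%); EC50 from Hill equation. Assay: beta-lactamase reporter in ER-alpha-UAS-bla HEK 293 cells, 18 h compound incubation, CCF4 detection.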

[4] = target: Glucocorticoid receptor (Homo sapiens) (UniProt P04150); assay: qHTS assay for small molecule agonists of glucocorticoid receptor signaling (AID 588532; active = well fitted curve in the direction sought with a large enough effect in the signal ratio, with a control signal flat; the % refers to the signal ratio;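 note: 100% = dexamethasone at 0.1 µM and 0% = DMSO only wells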); settings: HeLa MMTV-bla, beta-lactamase ratio, agonist, 18 h; activation: stronger effect = higher value, percent of dexamethasone control, DMSO zero
Glucocorticoid receptor (Homo sapiens), sequence (P04150 whole entry, looked up): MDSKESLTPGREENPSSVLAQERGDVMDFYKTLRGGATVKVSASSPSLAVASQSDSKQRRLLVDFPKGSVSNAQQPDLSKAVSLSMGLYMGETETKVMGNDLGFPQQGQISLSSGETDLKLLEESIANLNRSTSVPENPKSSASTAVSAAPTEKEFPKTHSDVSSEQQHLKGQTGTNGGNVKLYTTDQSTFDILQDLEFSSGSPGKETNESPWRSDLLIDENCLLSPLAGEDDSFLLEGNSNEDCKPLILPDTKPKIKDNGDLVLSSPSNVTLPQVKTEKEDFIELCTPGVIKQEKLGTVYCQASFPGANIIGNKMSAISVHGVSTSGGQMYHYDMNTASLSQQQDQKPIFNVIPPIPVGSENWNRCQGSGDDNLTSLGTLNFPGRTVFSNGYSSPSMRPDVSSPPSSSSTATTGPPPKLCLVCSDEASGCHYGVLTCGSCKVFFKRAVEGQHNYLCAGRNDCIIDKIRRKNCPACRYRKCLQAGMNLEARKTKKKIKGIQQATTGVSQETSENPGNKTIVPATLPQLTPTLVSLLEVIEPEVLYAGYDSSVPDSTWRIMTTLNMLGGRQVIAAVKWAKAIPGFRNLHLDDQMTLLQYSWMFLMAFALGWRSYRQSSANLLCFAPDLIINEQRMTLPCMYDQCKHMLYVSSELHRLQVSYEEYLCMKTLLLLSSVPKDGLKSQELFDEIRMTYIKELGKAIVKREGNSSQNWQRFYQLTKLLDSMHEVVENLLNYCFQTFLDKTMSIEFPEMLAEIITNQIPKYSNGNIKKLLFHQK
Summary of the method: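 MMTV-bla HeLa, beta-lactamase reporter; medium with 1% charcoal/dextran-stripped FBS; cpds up to 92 uM, 18 h, 37 C; CCF4 readout 460/530 nm; Hill fit → EC50, efficacy vs 0.1 uM dexamethasone = 100%.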

[5] = target: Vitamin D3 receptor (Homo sapiens) (UniProt P11473); assay: qHTS assay for small molecule antagonists of vitamin D receptor signaling (AID 588541);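 note: receptor activated by calcitriol during compound treatment; series mostly up to about 77 µM; % is set by controls: 0 for no effect and ±100 for the full control effect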
Vitamin D3 receptor (Homo sapiens), sequence (P11473 whole entry, looked up): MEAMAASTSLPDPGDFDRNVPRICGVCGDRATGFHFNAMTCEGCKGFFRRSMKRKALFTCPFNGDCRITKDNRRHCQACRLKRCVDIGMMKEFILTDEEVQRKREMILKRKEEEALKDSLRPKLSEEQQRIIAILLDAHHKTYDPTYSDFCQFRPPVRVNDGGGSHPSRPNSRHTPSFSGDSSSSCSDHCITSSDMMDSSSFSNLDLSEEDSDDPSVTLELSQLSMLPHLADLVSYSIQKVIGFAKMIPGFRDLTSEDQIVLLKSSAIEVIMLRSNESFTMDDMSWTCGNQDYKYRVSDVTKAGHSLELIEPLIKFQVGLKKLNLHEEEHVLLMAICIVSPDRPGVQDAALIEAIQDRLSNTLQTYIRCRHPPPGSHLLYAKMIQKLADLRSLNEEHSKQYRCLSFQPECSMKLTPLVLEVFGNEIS
Summary of the method: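 VDR-UAS-bla HEK293T cells (2000/well, 2% charcoal-stripped FBS) were treated with titrated compounds plus 1-alpha,25-dihydroxyvitamin D3 (50 nM or 3 nM final) for 16 h at 37 C. CCF4 beta-lactamase fluorescence was read; Hill fits gave IC50.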

[6] = target: Vitamin D3 receptor (Homo sapiens) (UniProt P11473); assay: qHTS assay for small molecule agonists of vitamin D receptor signaling (AID 588543);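 note: 0% = DMSO basal and 100% = reference agonist control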
Summary of the method: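 β-lactamase reporter, VDR-UAS-bla HEK293T, agonist mode. Cells plated 5 h at 37 °C, compound titration 16 h at 37 °C, CCF4 dye 2 h RT, ratio 460/530 nm. Hill fit → EC50, efficacy vs 50 nM 1α,25-(OH)2D3.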

[7] = qHTS assay for small molecule agonists of retinoid X receptor alpha signaling (AID 588544); settings: HEK293T RXRa-UAS-bla, beta-lactamase reporter, 18 h; 530 nm emission;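 for activation: 0% = DMSO basal wells and 100% = reference agonist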
[8] = target: Retinoic acid receptor RXR-alpha (Homo sapiens) (UniProt P19793); assay: as above
Retinoic acid receptor RXR-alpha (Homo sapiens), sequence (P19793 whole entry, looked up): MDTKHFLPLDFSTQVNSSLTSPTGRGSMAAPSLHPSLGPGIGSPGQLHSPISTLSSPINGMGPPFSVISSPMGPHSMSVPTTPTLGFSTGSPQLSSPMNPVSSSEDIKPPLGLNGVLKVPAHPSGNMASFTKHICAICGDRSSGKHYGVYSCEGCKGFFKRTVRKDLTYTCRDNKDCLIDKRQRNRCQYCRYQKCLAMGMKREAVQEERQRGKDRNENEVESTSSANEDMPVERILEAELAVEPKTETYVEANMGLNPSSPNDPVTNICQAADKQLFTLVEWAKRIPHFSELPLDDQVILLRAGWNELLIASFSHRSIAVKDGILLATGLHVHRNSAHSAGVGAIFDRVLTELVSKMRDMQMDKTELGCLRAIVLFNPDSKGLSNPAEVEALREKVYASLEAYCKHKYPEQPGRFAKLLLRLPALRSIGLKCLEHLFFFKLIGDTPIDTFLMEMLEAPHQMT

[9] = target: Thyroid hormone receptor beta (Homo sapiens) (UniProt P10828); assay: qHTS assay for small molecule agonists of thyroid hormone receptor beta signaling (AID 588545)
Thyroid hormone receptor beta (Homo sapiens), sequence (P10828 whole entry, looked up): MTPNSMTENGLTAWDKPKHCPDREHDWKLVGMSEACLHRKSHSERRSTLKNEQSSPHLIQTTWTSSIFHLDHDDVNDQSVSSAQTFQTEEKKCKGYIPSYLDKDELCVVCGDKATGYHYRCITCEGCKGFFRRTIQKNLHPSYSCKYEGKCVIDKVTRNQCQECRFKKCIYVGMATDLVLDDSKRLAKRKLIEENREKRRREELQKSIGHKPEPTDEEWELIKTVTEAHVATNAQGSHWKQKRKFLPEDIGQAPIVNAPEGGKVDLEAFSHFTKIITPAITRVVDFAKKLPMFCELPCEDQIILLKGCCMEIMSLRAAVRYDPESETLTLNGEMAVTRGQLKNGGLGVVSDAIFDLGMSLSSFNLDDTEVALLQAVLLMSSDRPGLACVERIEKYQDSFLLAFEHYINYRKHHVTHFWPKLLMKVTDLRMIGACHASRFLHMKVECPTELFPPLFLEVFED
Summary of the method: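 HEK 293 TR-UAS-bla; agonist mode; 18 hrs, 37 C; CCF4, ex 405/em 460 and 530 nm; norm. T3 10 nM = 100%, DMSO = 0%; Hill fit → EC50, efficacy.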

[10] = qHTS assay for small molecule antagonists of retinoid X receptor alpha signaling (AID 588546; active = well fitted inhibition curve with a large enough effect in the signal ratio, with a control signal flat, not every such curve was filed as active; the % refers to the signal ratio;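 note: cells stimulated with 9-cis-retinoic acid as agonist; % is set by controls: 0 for no effect and ±100 for the full control effect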); settings: HEK293T RXRa-UAS-bla, beta-lactamase ratio, antagonist mode; measured here: W530 green channel, cytotoxicity proxy
Summary of the method: (§1)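 Beta-lactamase reporter inhibition, read as CCF4 fluorescence ratio (ex 405, em 460/530 nm) after 2 h at RT. HEK293T UAS-bla cells, 2500/well, were stimulated with 9-cis-RA at 500 or 100 nM final alongside test compound for 18 h at 37 C.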

[11] = target: Retinoic acid receptor RXR-alpha (Homo sapiens) (UniProt P19793); assay: as above; settings: HEK293T RXRa-UAS-bla, beta-lactamase ratio, antagonist mode
Summary of the method: as §1

[12] = qHTS assay for small molecule activators of the p53 signaling pathway (AID 651743; active = well fitted activation curve with a large enough effect in the signal ratio, not every such curve was filed as active; the % refers to the signal ratio; note: series mostly up to about 92 µM; % of control where 0% means no effect); settings: HCT-116 p53RE-bla, beta-lactamase FRET ratio, 16 h; activation: stronger effect = higher value
Summary of the method: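 Agonist-mode quantitative HTS in HCT-116 cells carrying a p53-response-element beta-lactamase reporter; 16 h compound treatment at 37 C, then FRET substrate loading for 2 h at room temperature and fluorescence read.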

[13] = qHTS assay for environmental chemicals that activate the Aryl hydrocarbon Receptor (AhR) signaling pathway (AID 651777; active = well fitted curve in the direction sought with a large enough effect; an effect the other way counts as inactive or inconclusive; note: % of control where 0% means no effect; nearly all actives have a fitted effect of over 15% in size); settings: 1A2-DRE human hepatoma cells, luciferase, 24 h; activation: stronger effect = higher value
Summary of the method: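 Human hepatoma 1A2-DRE cells stably carrying a DRE/CYP1A2 promoter–luciferase reporter, 1,200 cells/well, exposed to compound 24 hr at 37 C. Luciferase read by One-Glo luminescence after 30 min at room temperature; increased signal marks AhR activation.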

[14] = target: Peroxisome proliferator-activated receptor alpha (Homo sapiens) (UniProt Q07869); assay: qHTS assay for small molecule agonists of the peroxisome proliferator-activated receptor alpha (PPARalpha) signaling pathway (AID 651778; active = well fitted curve in the direction sought with a large enough effect; an effect the other way counts as inactive or inconclusive; note: % of control where 0% means no effect); settings: PathHunter PPARalpha complementation, chemiluminescence, 6 h; max response: stronger effect = higher value
Peroxisome proliferator-activated receptor alpha (Homo sapiens), sequence (Q07869 whole entry, looked up): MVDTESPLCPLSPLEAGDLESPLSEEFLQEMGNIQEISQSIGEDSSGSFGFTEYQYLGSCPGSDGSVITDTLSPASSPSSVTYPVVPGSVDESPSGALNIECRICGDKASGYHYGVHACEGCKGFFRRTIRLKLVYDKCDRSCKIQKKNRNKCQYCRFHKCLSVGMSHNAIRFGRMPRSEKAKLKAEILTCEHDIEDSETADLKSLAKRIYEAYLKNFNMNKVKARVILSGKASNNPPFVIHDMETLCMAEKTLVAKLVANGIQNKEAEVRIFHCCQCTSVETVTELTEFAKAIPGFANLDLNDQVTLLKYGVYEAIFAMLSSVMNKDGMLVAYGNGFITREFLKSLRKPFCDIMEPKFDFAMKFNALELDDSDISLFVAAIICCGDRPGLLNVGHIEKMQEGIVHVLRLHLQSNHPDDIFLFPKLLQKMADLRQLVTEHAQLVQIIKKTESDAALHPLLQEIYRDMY
Summary of the method: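 Cells plated at 2,000/well and held overnight at 37 C, 5% CO2, then compound added by pin tool for 6 hr; after PathHunter detection reagent and 60 min at room temperature, chemiluminescence from enzyme complementation was read.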

[15] = qHTS assay for small molecule agonists of the antioxidant response element (ARE) signaling pathway measured by Nrf2-dependant transcriptional activity (AID 720636; active = well fitted curve in the direction sought with a large enough effect in the repeat runs; an effect the other way counts as inactive or inconclusive; note: % of control where 0% means no effect)
Summary of the method: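 ARE-luc HepG2 cells carrying an Nrf2-responsive luciferase reporter, in medium with 1% dialyzed FBS, exposed to compound for 16 hr at 37 C, 5% CO2. Luminescence read 30 min after ONE-Glo addition.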

[16] = qHTS assay for small molecule agonists of the antioxidant response element (ARE) signaling pathway measured by Nrf2-dependant transcriptional activity - cell viability counter screen (AID 720653; active = well fitted curve in the direction sought with a large enough effect in the repeat runs; an effect the other way counts as inactive or inconclusive; note: % is set by controls: 0 for no effect and ±100 for the full control effect); settings: ARE-bla HepG2 viability, CellTiter-Glo ATP luminescence, 16 h; max response: stronger effect = lower value
Summary of the method: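 ARE-bla HepG2 cells (2,000/well) rested 5 hrs at 37C/5% CO2, then exposed to compounds in DMSO for 16 hrs. Viability was read in the same wells as intracellular ATP by luminescence, 30 min at room temperature after reagent addition.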

[17] = qHTS assay for cell viability of HEK293 cells (AID 743288; active = well fitted curve in the direction sought with a large enough effect; an effect the other way counts as inactive or inconclusive; note: % is set by controls: 0 for no effect and ±100 for the full control effect; nearly all actives have a fitted effect of over 50% in size); settings: ATP luminescence (CellTiter-Glo), 18 h; max response: stronger effect = lower value
Summary of the method: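 ATP luminescence (CellTiter-Glo) reports metabolically competent cell number after parental HEK293 cells, 2,000/well, were treated with DMSO-dissolved compounds for 18 h at 37 C; reagent incubation 30 min, room temperature.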

[18] = qHTS assay for cell viability of the p53RE-bla HCT-116 cell line (AID 743292; active = well fitted curve in the direction sought with a large enough effect; an effect the other way counts as inactive or inconclusive; note: % is set by controls: 0 for no effect and ±100 for the full control effect; nearly all actives have a fitted effect of over 55% in size)
Summary of the method: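 CellSensor p53RE-bla HCT-116 cells (4,000/well) pre-incubated 5 h at 37 C, then exposed to compounds in DMSO for 16 h at 37 C. Viability read as ATP content by CellTiter-Glo luminescence after 30 min at room temperature.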

[19] = target: Nuclear receptor subfamily 1 group I member 2 (Rattus norvegicus) (UniProt Q9R1A7); assay: qHTS assay for small molecule activators of the rat pregnane X receptor (rPXR) signaling pathway (AID 651751; call rule not given here; note: 0% is about no effect); settings: rPXR reporter cells, luciferase (One-Glo), 24 h
Nuclear receptor subfamily 1 group I member 2 (Rattus norvegicus), sequence (Q9R1A7 whole entry, looked up): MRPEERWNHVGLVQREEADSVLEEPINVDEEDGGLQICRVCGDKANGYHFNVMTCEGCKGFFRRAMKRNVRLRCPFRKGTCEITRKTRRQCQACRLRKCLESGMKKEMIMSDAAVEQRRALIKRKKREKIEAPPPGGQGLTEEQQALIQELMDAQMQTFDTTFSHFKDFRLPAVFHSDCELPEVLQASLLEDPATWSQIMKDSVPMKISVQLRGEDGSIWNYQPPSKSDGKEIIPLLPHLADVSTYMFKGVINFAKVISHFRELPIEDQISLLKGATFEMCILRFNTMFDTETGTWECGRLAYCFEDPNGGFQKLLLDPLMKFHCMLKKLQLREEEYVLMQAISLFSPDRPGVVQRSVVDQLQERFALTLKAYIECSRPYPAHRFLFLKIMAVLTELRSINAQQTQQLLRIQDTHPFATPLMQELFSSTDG

[20] = target: Thyroid hormone receptor beta (Homo sapiens) (UniProt P10828); assay: qHTS assay for small molecule antagonists of thyroid hormone receptor beta signaling (AID 588547; active = well fitted inhibition curve with a large enough effect in the signal ratio, with a control signal flat, not every such curve was filed as active; the % refers to the signal ratio); settings: TR-UAS-bla HEK293, beta-lactamase ratio, antagonist mode, 18 h
Summary of the method: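 TR-UAS-bla GripTite HEK293 cells in 2% charcoal/dextran FBS medium were preincubated 4 h at 37 C, given compound (0.59 nM to 92 uM) plus 0.4 nM T3 (final) for 18 h, then CCF4 for 2 h at RT; Hill fit gave IC50.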

Peroxisome proliferator-activated receptor delta (Homo sapiens), sequence (Q03181 whole entry, looked up): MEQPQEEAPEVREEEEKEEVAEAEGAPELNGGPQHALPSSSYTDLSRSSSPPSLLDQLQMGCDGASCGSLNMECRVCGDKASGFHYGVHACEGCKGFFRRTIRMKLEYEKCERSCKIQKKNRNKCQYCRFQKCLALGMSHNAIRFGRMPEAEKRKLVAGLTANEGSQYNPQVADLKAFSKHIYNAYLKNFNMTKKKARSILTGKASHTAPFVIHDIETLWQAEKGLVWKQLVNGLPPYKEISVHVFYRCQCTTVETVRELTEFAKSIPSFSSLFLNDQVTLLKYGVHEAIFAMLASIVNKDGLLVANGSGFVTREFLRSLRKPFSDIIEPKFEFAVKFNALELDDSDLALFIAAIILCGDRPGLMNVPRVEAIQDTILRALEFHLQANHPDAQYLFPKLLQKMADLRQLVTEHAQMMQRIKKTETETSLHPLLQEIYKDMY

Row | Structure (SMILES) | outcome [1] | Potency [2] | Potency [3] | activation [4] | Potency [5] | outcome [6] | max response [7] | Potency [8] | Potency [9] | max response [10] | max response [11] | activation [12] | activation [13] | max response [14] | Potency [15] | max response [16] | max response [17] | Potency [18] | max response [19] | activity change % (negative = inhibition) [20]
1 | C=C(C)c1ccccc1 | inactive |  |  |  |  |  |  |  |  |  |  |  |  |  |  |  |  |  |  | 
2 | c1ccc2ncccc2c1 | inactive |  |  |  |  |  |  |  |  |  |  |  |  |  |  |  |  |  |  | 
3 | COc1ccc(O)c(C(C)(C)C)c1 |  | inactive | inactive | -14% (inactive) | inactive | inactive | -14.4% | inactive | inactive | -10.9% | 7.69% (inactive) | 1.43% (inactive) | 3.77% (inactive) | 1.63% (inactive) | inactive | 1.24% (inactive) | -7.51% (inactive) | inactive | 3.52% (inactive) | 
4 | c1cc2c3c(cccc3c1)CC2 | inactive | inactive | inactive |  |  |  | -7.15% | inactive |  | -4.84% |  | 5.25% (inactive) | 0.274% (inactive) | -0.57% (inactive) | inactive | 18.9% (inactive) | -7.08% (inactive) | inactive | 0.0529% (inactive) | 3.51% (inactive)
5 | CCOP(=S)(S)OCC | inactive | inactive | inactive |  | inactive | inactive | -7.79% | inactive |  | -11.3% |  | -1.75% (inactive) | 0.356% (inactive) | -2.08% (inactive) | inactive | 2.15% (inactive) | -0.594% (inactive) | inactive | 1.97% (inactive) | 8.37% (inactive)
6 | COCc1cnc(C2=NC(C)(C(C)C)C(=O)N2)c(C(=O)O)c1 (configuration not stated) | inactive | inactive | inactive |  | inactive | inactive |  |  |  | -13.7% | 6.51% (inactive) |  | 1.65% (inactive) | 0.0113% (inactive) | inactive | 4.02% (inactive) | -3.54% (inactive) | inactive | -0.0309% (inactive) | -1.58% (inactive)
7 | CNC(=O)Oc1cccc2c1OC(C)(C)C2O (configuration not stated) | inactive | inactive | inactive | 12.4% (inactive) | inactive | inactive | -10.1% | inactive |  | -12.4% | -10.3% (inactive) | -0.021% (inactive) | 0.301% (inactive) | -1.14% (inactive) | inactive | -15.8% (inactive) | -0.251% (inactive) | inactive | -0.827% (inactive) | 7.05% (inactive)
8 | C/C(=N\C(N)=O)N(C)Cc1ccc(Cl)nc1 | inactive | inactive | inactive | -1.3% (inactive) | inactive | inactive | -8.24% | inactive | inactive | -9.48% | -3.51% (inactive) | -4.92% (inactive) | -0.747% (inactive) | -1.45% (inactive) | inactive | -7.18% (inactive) | 0.858% (inactive) | inactive | 2.68% (inactive) | -10.7% (inactive)
9 | CCCCC(CC)COC(=O)Cl (configuration not stated) |  | inactive | inactive |  | inactive | inactive | -16.3% | inactive | inactive | -5.58% | -2.38% (inactive) |  | 2.75% (inactive) | -1.56% (inactive) | inactive | -0.503% (inactive) | -1.32% (inactive) |  | 4.58% (inactive) | -1.19% (inactive)
10 | C/C=C(\C)C(=O)O[C@H]1C[C@@H](OC(C)=O)[C@@]2(C(=O)OC)CO[C@H]3[C@@H](O)[C@@](C)([C@]45O[C@@]4(C)[C@H]4C[C@@H]5O[C@@H]5OC=C[C@@]54O)[C@H]4[C@]1(CO[C@]4(O)C(=O)OC)[C@@H]32 | inactive | inactive | inactive | 4.96% (inactive) | inactive | inactive | -0.369% | inactive | inactive | -5.84% | 9.93% (inactive) |  | -0.999% (inactive) | -3.71% (inactive) | inactive | -22.9% (inactive) | -0.199% (inactive) | inactive |  | 7.18% (inactive)
11 | CCOP(=O)(O)C(N)=O | inactive | inactive | inactive | 4.17% (inactive) | inactive | inactive | -12.7% | inactive | inactive | -9.11% | -9.79% (inactive) |  | -2.02% (inactive) | -1.31% (inactive) | inactive | -6.84% (inactive) | -8.79% (inactive) | inactive | -2.01% (inactive) | -0.728% (inactive)
12 | CCOP(=O)(NC(C)C)Oc1ccc(S(C)=O)c(C)c1 (configuration not stated) | inactive | inactive | inactive | -7.67% (inactive) | inactive | inactive | 0.27% | inactive | inactive | -12.4% | 0.125% (inactive) |  | 3.87% (inactive) | -2.3% (inactive) |  | 20.7% (inactive) | -0.132% (inactive) | inactive | -1.03% (inactive) | 7.26% (inactive)

From PubChem BioAssay (NCATS)
